# Giardia FBPA inh = Giardia lamblia aldolase inhibition; purified Giardia FBPA; Potency, µM (titrated, usually from 59.6 µM), without a hit: top-dose activity, negative = inhibition, usual class: inhibitors; hit rate 0.71% among 290,000; AID 2451; also: potency is read from the fitted curve at half-maximal effect; % is scaled to controls: 0 for no effect and ±100 for the full control effect; nearly all actives have a fitted effect of over 55% in size
#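 40 nM FBPA preincubated 10 min at RT with compound (up to 57.5 uM final), then substrate plus GAPDH/TPI/NAD/arsenate coupling and diaphorase/resazurin added. Fluorescence read after 20 min at RT, 525/598 nm.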
# Shiga toxin inh = inhibitors of Shiga toxin in Vero cells | Vero cells, Shiga toxin protein synthesis inhibition reporter | inhibition, % at 38.7 µM | hit rate 9.2% among 290,000 | AID 2315; in the data active = inhibition mostly above about 28%, no sharp cut-off; inactive = mostly below about 43%; also: 0% is about no effect
# TbPYK inhibitor = inhibitors of Trypanosoma brucei pyruvate kinase; Q57TT1; TbPYK enzyme, Kinase-Glo Plus ATP luminescence, 45 min; Potency, µM (series often up to 76.8 µM), for inactives: top-dose activity, negative = inhibition, usual class: inhibitors; hit rate 0.12% among 410,000; AID 624173; also: potency is read from the fitted curve at half-maximal effect; % is scaled to controls: 0 for no effect and ±100 for the full control effect; nearly all actives have a fitted effect of over 50% in size
#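 Assay buffer: 50 mM TEA pH 7.2, 100 mM KCl, 10 mM MgCl2, 0.05% BSA, 0.01% Tween-20. Pyruvate kinase from T. brucei plus substrate met compound, then ADP (130 uM final). Luminescence was read post 45 min RT.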
# CHX counter = counter-screen for Shiga toxin inhibitors: cycloheximide protein synthesis inhibition | cell reporter, cycloheximide protein synthesis inhibition counterscreen | max response, % | hit rate 12% among 300,000 | AID 2314; in the data active = max response mostly above about 13%, no sharp cut-off; inactive = mostly below about 14%; also: read at 38.3 µM for the half of the compounds with a filed dose; 0% is about no effect
# RE007 growth inh = less growth of the S. pombe RE007 Vpr strain. S. pombe RE007 Vpr strain, BacTiter-Glo ATP luminescence, 24 h. Potency, µM (top dose mostly 92.2 µM), inactives show at the highest dose activity change, negative = less growth, hits mostly inhibitors. hit rate 0.21% among 360,000. AID 651644; active = well fitted falling curve with a large enough effect; inconclusive = small, poorly fitted or top-dose-only effect; inactive = no such curve, though single readings can be large or run the other way; also: potency is read from the fitted curve at half-maximal effect; % is scaled to controls: 0 for no effect and ±100 for the full control effect; nearly all actives have a fitted effect of over 50% in size
#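 Fission yeast RE007 carrying one integrated HIV-1 vpr copy, seeded at OD 0.01 in PMG+AL medium with 23 nL pinned compound. Grown 24 h at 30 degrees; viability read by BacTiter-Glo luminescence after 5 min.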
# LmPK inhibitor = LmPK (Leishmania mexicana) enzyme inhibition. hit rate 0.37% among 290,000. AID 1721. Potency, µM (top dose mostly 57.5 µM), for the others: at the top dose activity change, negative = inhibition, most hits filed as inhibitors. purified LmPK, Kinase-Glo ATP luminescence, 1 h. Q27686; also: potency is read from the fitted curve at half-maximal effect; % is scaled to controls: 0 for no effect and ±100 for the full control effect
# Target sequence (Q27686 whole entry, looked up): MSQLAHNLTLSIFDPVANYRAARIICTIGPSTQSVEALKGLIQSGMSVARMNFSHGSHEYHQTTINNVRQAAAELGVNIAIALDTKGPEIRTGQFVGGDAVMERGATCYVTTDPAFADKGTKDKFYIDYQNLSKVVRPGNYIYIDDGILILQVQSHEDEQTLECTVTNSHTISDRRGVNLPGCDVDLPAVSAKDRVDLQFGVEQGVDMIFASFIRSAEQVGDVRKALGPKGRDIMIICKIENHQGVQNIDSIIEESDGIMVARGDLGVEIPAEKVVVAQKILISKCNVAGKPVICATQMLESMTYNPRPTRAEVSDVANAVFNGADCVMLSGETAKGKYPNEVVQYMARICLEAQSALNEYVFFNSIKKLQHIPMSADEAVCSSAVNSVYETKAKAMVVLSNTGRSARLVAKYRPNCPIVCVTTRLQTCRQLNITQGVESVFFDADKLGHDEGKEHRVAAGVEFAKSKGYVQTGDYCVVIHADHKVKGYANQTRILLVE
#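 Screened at intermediate enzyme activity to detect both inhibitors and activators: LmPK at 0.1 nM, with a 0.5 nM enzyme column as activation reference. PEP 0.5 mM, ADP 0.1 mM; ATP detected by luminescence after 1 h.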
# * hit, by the source's call; ? = inconclusive; / = no result given; + = active, no number; [ ] = dose if it differs, or a comment. This excerpt belongs to a sample that is enriched for hits. Unless noted, calls follow the shape of the dose curve; as a rule, active = well fitted curve in the direction sought with a large enough effect; inconclusive = small, poorly fitted or top-dose-only effect, or another doubt; inactive = no such curve, though single readings can be large; an effect the other way counts as inactive or inconclusive.
SMILES,Giardia FBPA inh,Shiga toxin inh,TbPYK inhibitor,CHX counter,RE007 growth inh,LmPK inhibitor
CCn1c(SCC(=O)c2ccc3c(c2)OCCO3)nnc1C(C)C,-11%,35,-16%,19*,5%,0%
COc1ccc(C(=O)c2cnc(C(C)C)n2C)cc1,0%,82*,3%,16*,5%,3%
CC(=O)c1ccc(N2CCN(C(=O)c3ccco3)CC2)c(F)c1,3%,59*,-26%,48*,-14%,0%
COc1ccccc1N1CCN(C(=O)CN2C(=O)COc3ccc(S(=O)(=O)N4CCOCC4)cc32)CC1,/,/,4%,/,/,/
C=C(C)CSc1nnc([C@@H](N)Cc2ccccc2)o1,-1%,30,-6%,18*,-1%,-5%
COc1cc(OC)c(C(=O)Oc2ccc3c(c2)OCO3)cc1OC,15%,-10,-1%,8,2%,-3%
O=C(NCCc1ccc(Cl)cc1)c1ccc(CS(=O)Cc2cccc(Cl)c2)o1 (configuration not stated),/,/,-3%,/,/,/
COC(=O)C1C(=O)c2c([nH]c(C(=O)OCCOC(C)C)c2C)CC1C (configuration not stated),-17%,35,-1%,16*,6%,2%
O=C1CC(N2CCOCC2)C(=O)N1c1cc(Cl)cc(Cl)c1 (configuration not stated),-2%,23,0%,11,11µM*,4%
CC(=O)c1ccc(-n2ccnc2)cc1,1%,17,4%,9,-10%,-1%
CCCCn1c(-c2sccc2C)n[nH]c1=S,-15%,-9,?,-3,14%,32µM*
O=C(O)c1cccc(-n2sc3ccccc3c2=O)c1,/,/,?,/,1%,/
CCOC(=O)CCN1C(=O)[C@H]2[C@H]3[C@H](O)[C@H](O)C/C(=N/NC(=O)OCc4ccccc4)[C@H]3CC[C@@H]2C1=O,0%[12.9 µM],/,/,/,/,/
O=c1[nH]cccc1-c1nc2ccccc2[nH]1,3%,55*,-4%,21*,-7%,-9%
Cc1nc2c(O)cccc2cc1CO,20µM*,-14,-1%,1,3%,6%
COc1cc(/C=C/c2ccc3cccc([N+](=O)[O-])c3n2)ccc1OCC#N,-3%,-6,1%,16,-5%,-1%
Cc1nn2cc(-c3ccccc3)nc2s1,2%,59,-27%,32*,-16%,?
COc1ncc2nc(-c3ccccc3)c(=O)n(-c3ccccc3)c2n1,5%,/,/,/,/,/
O=C(/C=C/c1ccccc1Cl)NNC(=O)c1cccs1,-1%,46,0%,32*,-8%,-1%
Cn1cccc1C(=O)N1CCC2(CCCN(c3ncccn3)C2)CC1,6%,/,4%,/,/,/
O=C1CCCCCN1Sc1ccccc1,-1%,-21,-14%,-8,13µM*,0%
Cc1nn(-c2ccc(C(=O)O)cc2)c(C)c1Cl,6%,58*,-7%,25*,15%,4%
Cc1ccccc1N=C1NC(=O)CS1,-5%,-6,-1%,-10,4%,-2%
Cc1cc(N2C(=O)C(O)=C(C(=O)c3cccs3)C2c2cccc(Br)c2)no1 (configuration not stated),0%,-8,-4%,-1,-4%,2%
Cc1ccc(NC(=O)CCNC(=O)c2ccco2)cc1F,0%,26,-2%,13*,0%,3%
SMILES,Giardia FBPA inh,Shiga toxin inh,TbPYK inhibitor,CHX counter,RE007 growth inh,LmPK inhibitor
CCc1cccc(CC)c1NC(=O)Cn1nnc2sc3c(c2c1=O)CCCC3,/,/,-10%,/,/,/
O=C(/C=C/c1ccco1)NC(=S)Nc1ccccn1,?,109*,0%,56*,-25%,1%
CC12C=C(/C=C/CCc3ccco3)C(C)(C1)C(CCc1ccco1)CC2=O (configuration not stated),-6%[12.9 µM],/,/,/,/,/
CCc1sc(C(=O)NCc2ccco2)cc1Br,-2%,/,18%,19*,-16%,2%
O=c1oc2ccccc2cc1-c1csc(Cc2nc(-c3ccc(Cl)cc3)cs2)n1,3%,-8,-1%,-1,-27%,3%
COc1ccc(N=C2C(=Nc3ccc(OC)cc3)N(c3ccc(OC)cc3)C(=S)N2c2ccccc2)cc1,0%,70*,-10%,60*,-11%,7%
O=C(N/N=C/c1sc(=O)n(-c2ccccc2)c1Cl)c1ccncc1,-4%,67*,-7%,20*,546%,2%
CSc1ccccc1OCc1cc(C(=O)NCC(C)(C)N2CCOCC2)no1,-1%,55,2%,8,-13%,-3%
CCCC(=O)N1CCN(c2ccc(NC(=O)c3cc4ccccc4o3)cc2Cl)CC1,10µM*,11,-6%,13,-16%,4%
CC(C)(C)c1ccc(C(=O)Nc2nc3nc(-c4ccccc4)cc(=O)n3[nH]2)cc1,/,/,5%,/,/,/
c1ccc(-c2nc(NCCCn3ccnc3)c3ccccc3n2)cc1,5%,12,0%,-4,-24%,-1%
CCc1nnc(NC(=O)CSc2nc(C)cc(C)c2C#N)s1,-2%,40,-1%,15*,-5%,2%
CCCCn1c(SCC(=O)Nc2cccc(OC)c2)nc2ccc(N3CCOCC3)cc2c1=O,?,-40,/,8,-1%[3.69 µM],3%
Cc1ccc(NCc2ccco2)cc1C,?,70*,-6%,27*,1%,-15%
CC(C)Oc1ccc(C(=O)NC2=NCCS2)cc1,?,57,-18%,20*,-1%,-10%
CC(=O)N1c2ccc(S(=O)(=O)NCCC(=O)Nc3ccc(C)cc3Br)cc2CC1C (configuration not stated),/,/,3%,/,/,/
COc1cc(OC)c(NC(=O)CCCn2nc(C)c3sc4ccccc4c3c2=O)cc1Cl,/,/,-2%,/,/,/
NC(=O)c1ccccc1NC(=O)Nc1cccc2ccccc12,-3%,15,2%,36*,-18%,1%
Cc1ccc2c(C)c(C(=O)N3CCC(c4nc5ccccc5s4)CC3)oc2c1C,/,/,0%,/,/,/
CSc1ncccc1C(=O)Nc1ccc(OC(F)(F)F)cc1,-5%,15,-14%,13*,9%,6%
N/C(Cc1nc(-c2ccc(F)cc2)cs1)=N\O,0%,43*,-3%,22*,-11%,0%
CSc1ncccc1C(=O)Nc1nc2ccc(S(C)(=O)=O)cc2s1,1%,35,1%,15,-12%,-3%
CCOc1ccc(NC(=O)Cn2c(=O)oc3cc(S(=O)(=O)NC4CCCC4)ccc32)cc1,/,/,-5%,/,/,/
O=C(CSc1ccc(-c2ccco2)nn1)N1CCCCCC1,-5%,51*,-7%,24,-6%,0%
O=S(=O)(Nc1cccnc1)c1cccc2ccccc12,/,-8,/,5,/,/
CC(C)C(=O)Nc1cccc(C(=O)Nc2nnc(C(F)(F)F)s2)c1,/,/,2%,/,/,/
COc1ccc2c(c1)O[C@@H](c1cccc(C(F)(F)F)c1)[C@H](OC(=O)NCc1ccc3c(c1)OCO3)C2=O,2%,/,/,/,/,/
COc1cc(Br)c(C[N+]2(CCOCCC3CCC4CC3C4(C)C)CCOCC2)cc1OC (configuration not stated),/,/,0%,/,/,/
O=C(c1ccco1)N1CCN(Cc2c(Cl)cccc2Cl)CC1,6%,110,0%,21*,15%,3%

# High-throughput results deposited in PubChem by National Center for Advancing Translational Sciences (NCATS).
